# Test results: PubChem BioAssay (Tox21)
# Inconclusive results are not listed. Where a call stands in place of a potency, no number is given. Values without a mark were called inactive. Activity calls are given as the source filed them. Unless noted, the call rests on the fitted dose curve; in most records, active means well fitted curve in the direction sought with a large enough effect in the repeat runs; inconclusive means weak or mixed curves; inactive means no such curve, though single readings can be large; an effect the other way counts as inactive or inconclusive.
# Tests used:
# [1] = qHTS assay to identify small molecule antagonists of the retinoid acid receptor (RAR) signaling pathway - cell viability counter screen (AID 1159551); further: nearly all actives have a fitted effect of over 35% in size; further: potency means the concentration at half of the fitted maximal effect
# Summary of the method: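 C3RL4 RARE-luciferase line; cpds + retinol 1 uM final, 6 h, 37 C/5% CO2; CellTiter-Glo ATP luminescence, 30 min RT.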
# [2] = qHTS assay to identify small molecule antagonists of the retinoic acid receptor (RAR) signaling pathway (AID 1159552; further: nearly all actives have a fitted effect of over 50% in size; further: potency means the concentration at half of the fitted maximal effect)
# Summary of the method: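 C3RL4 RARE-luc cells, overnight plating; retinol 1 uM final added right after compound; 6 hr 37 C; luciferase read at 30 min RT.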
# [3] = qHTS assay to identify small molecule agonists of the retinoic acid receptor (RAR) signaling pathway (AID 1159553); settings: C3RL4 RARE luciferase reporter, agonist, 6 h; activation: at 73.3 µM (top of the series)
# Summary of the method: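 RARE-luc C3RL4 cells; overnight attachment 37 C/5% CO2; compound (DMSO) 6 hr; luciferase reagent, 30 min RT; luminescence read-out.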
# [4] = molecular target: Luciferin 4-monooxygenase (Photinus pyralis) (UniProt P08659); experiment: qHTS assay to identify small molecule inhibitors of firefly luciferase (AID 1224835); further: nearly all actives have a fitted effect of over 25% in size; further: potency means the concentration at half of the fitted maximal effect
# Sequence of Luciferin 4-monooxygenase (Photinus pyralis) (P08659 whole entry, looked up): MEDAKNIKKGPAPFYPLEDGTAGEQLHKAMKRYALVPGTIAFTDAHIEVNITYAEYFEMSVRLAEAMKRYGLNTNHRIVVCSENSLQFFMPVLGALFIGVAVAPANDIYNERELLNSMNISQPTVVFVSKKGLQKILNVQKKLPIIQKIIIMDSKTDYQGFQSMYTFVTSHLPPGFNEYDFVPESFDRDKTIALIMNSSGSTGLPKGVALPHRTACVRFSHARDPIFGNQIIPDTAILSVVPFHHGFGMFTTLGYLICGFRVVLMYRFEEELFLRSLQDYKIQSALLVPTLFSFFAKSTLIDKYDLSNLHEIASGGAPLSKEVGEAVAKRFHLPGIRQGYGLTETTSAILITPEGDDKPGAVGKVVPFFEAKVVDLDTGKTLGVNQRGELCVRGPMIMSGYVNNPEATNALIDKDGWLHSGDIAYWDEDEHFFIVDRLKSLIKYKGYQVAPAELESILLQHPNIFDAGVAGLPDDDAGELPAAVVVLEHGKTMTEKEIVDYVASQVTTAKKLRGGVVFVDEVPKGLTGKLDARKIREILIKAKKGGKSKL
# Summary of the method: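 Biochemical qHTS: compounds run as interplate titrations against purified firefly enzyme, with D-luciferin and ATP each at its KM concentration. Light output recorded by CCD imaging.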
# [5] = molecular target: Nuclear receptor subfamily 1 group I member 3 (Homo sapiens) (UniProt Q14994); experiment: qHTS assay to identify small molecule antagonists of the constitutive androstane receptor (CAR) signaling pathway (AID 1224838);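 further: HepG2 cells stably expressing hCAR with CYP2B6 luciferase reporter stimulated by CITCO; nearly all actives have a fitted effect of over 40% in size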; further: potency means the concentration at half of the fitted maximal effect
# Sequence of Nuclear receptor subfamily 1 group I member 3 (Homo sapiens) (Q14994 whole entry, looked up): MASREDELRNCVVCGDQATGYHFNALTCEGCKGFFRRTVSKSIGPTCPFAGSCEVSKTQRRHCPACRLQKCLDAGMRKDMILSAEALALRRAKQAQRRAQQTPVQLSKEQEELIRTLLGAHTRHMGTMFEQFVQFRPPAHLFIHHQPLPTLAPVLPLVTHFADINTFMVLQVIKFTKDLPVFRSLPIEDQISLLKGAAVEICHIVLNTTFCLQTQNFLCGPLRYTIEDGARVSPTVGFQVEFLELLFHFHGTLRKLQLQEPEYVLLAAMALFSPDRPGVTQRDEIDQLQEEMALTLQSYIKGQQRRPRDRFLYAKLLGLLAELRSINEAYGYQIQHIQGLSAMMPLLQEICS
# Summary of the method: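 Read-out: ONE-Glo luciferase luminescence after 30 min at room temperature. HepG2-CYP2B6-hCAR double-stable cells, compounds in 15-point titration plus 50 nM CITCO final, 24 h at 37 C/5% CO2.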
# [6] = molecular target: Nuclear receptor subfamily 1 group I member 3 (Homo sapiens) (UniProt Q14994); experiment: qHTS assay to identify small molecule agonists of the constitutive androstane receptor (CAR) signaling pathway (AID 1224839); further: nearly all actives have a fitted effect of over 15% in size; further: potency means the concentration at half of the fitted maximal effect;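 on activation: HepG2 cells stably carrying human CAR and a CYP2B6 luciferase reporter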
# Summary of the method: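 Double-stable HepG2 cells (hCAR, CYP2B6-2.2kb) seeded 4 h before compound addition. Exposure 24 h with 0.75 uM PK11195 final. Luciferase detected by ONE-Glo.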
# [7] = qHTS assay to identify small molecule agonists of the constitutive androstane receptor (CAR) signaling pathway - cell viability counter screen (AID 1224836); further: nearly all actives have a fitted effect of over 45% in size; further: potency means the concentration at half of the fitted maximal effect
# Summary of the method: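 Using CellTiter-Fluor, viability of HepG2 cells harbouring hCAR and CYP2B6-2.2kb was measured following 23 h incubation with a 15-concentration compound series plus PK11195 (0.75 uM final).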
# [8] = qHTS assay to identify small molecule antagonists of the constitutive androstane receptor (CAR) signaling pathway - cell viability counter screen (AID 1224837); further: nearly all actives have a fitted effect of over 45% in size; further: potency means the concentration at half of the fitted maximal effect
# Summary of the method: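 Read-out: CellTiter-Fluor fluorescence after 23 hr at 37 C/5% CO2. Cells: HepG2 double-stable for hCAR and CYP2B6-2.2kb. Compounds tested at 15 concentrations in the presence of CITCO, final concentration 50 nM.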
# [9] = qHTS assay to identify small molecule antagonists of the estrogen related receptor signaling pathway with the pleiotropic PPARgamma coactivator (PGC) from Tox21 10K library - cell viability counter screen (AID 1224840; active means well fitted cell-killing curve with a large enough effect in the repeat runs, not every such curve was filed as active; further: nearly all actives have a fitted effect of over 40% in size; further: potency means the concentration at half of the fitted maximal effect)
# Summary of the method: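 Fluorescence read-out of CellTiter-Fluor viability reagent, added after cells had been exposed to compound in DMSO for 17.5 h at 37 C; 30 min development at 37 C/5% CO2. Cells: PGC/ERR line, 2,000/well.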
# [10] = qHTS assay to identify small molecule agonists of the estrogen related receptor signaling pathway with the pleiotropic PPARgamma coactivator (PGC) from Tox21 10K library (AID 1224842); further: nearly all actives have a fitted effect of over 15% in size
# Summary of the method: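 PGC/ERR reporter cell line, 2,000 cells per well, incubated 6 h at 37 C before 23 nL compound in DMSO was added. After 18 h at 37 C, One-Glo luminescence read following 30 min at room temperature.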
# [11] = qHTS assay to identify small molecule antagonists of the estrogen related receptor (ERR) signaling pathway from Tox21 library - cell viability counter screen (AID 1224834); further: nearly all actives have a fitted effect of over 30% in size; further: potency means the concentration at half of the fitted maximal effect
# Summary of the method: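 Multiplexed viability counter screen in ERR cells: 17.5 h compound exposure at 37 C, CellTiter-Fluor added, 30 min at 37 C/5% CO2, fluorescence read.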
# [12] = qHTS assay to identify small molecule antagonists of the estrogen related receptor signaling pathway with the pleiotropic PPARgamma coactivator (PGC) from Tox21 10K library (AID 1224841; call rule not given here; further: actives are mostly falling curves and most rising ones were filed inactive; nearly all actives have a fitted effect of over 50% in size; further: potency means the concentration at half of the fitted maximal effect)
# Summary of the method: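 Luminescence read-out (One-Glo luciferase reagent, 30 min at room temperature) from PGC/ERR cells exposed to DMSO-dissolved test compounds for 18 h at 37 C; cells, 2,000 per well, had been preincubated 6 h before compound transfer.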
# [13] = qHTS assay to identify small molecule antagonists of the estrogen related receptor (ERR) signaling pathway - cell viability counter screen (AID 1224818)
# Summary of the method: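 Fluorescence from CellTiter-Fluor, read 30 min after reagent addition at 37 C, measured viability of ERR cells exposed to compounds for 17.5 h. Cells had settled 6 h before dosing.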
# [14] = qHTS assay to identify small molecule antagonists of the estrogen related receptor signaling pathway with the pleiotropic PPARgamma coactivator (PGC) cell viability counter screen (AID 1224822)
# Summary of the method: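 Fluorescence read-out of CellTiter-Fluor after 30 min at 37 C; PGC/ERR cells, 2,000 per well, had been exposed to DMSO-dissolved compounds for 17.5 h following a 6 h pre-incubation.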
smiles,measurement,setting,value
CC1(CN2CCC(n3c(=O)[nH]c4ccccc43)CC2)OCc2ccccc2-n2cccc21 (stereo not given),Potency,[1],inactive
same,Potency,[2],29.8 µM (active)
same,Potency,[3],inactive
same,Potency,[4],inactive
same,Potency,[5],inactive
same,Potency,[6],inactive
C/C=C\C/C=C/CCCCCCCCOC(C)=O,Potency,[1],inactive
same,Potency,[3],inactive
same,Potency,[4],inactive
same,Potency,[7],inactive
same,Potency,[8],inactive
same,Potency,[5],inactive
same,Potency,[6],inactive
same,Potency,[9],inactive
same,Potency,[10],inactive
C/C=C(/C(=C/C)c1ccc(O)cc1)c1ccc(O)cc1,Potency,[1],inactive
same,Potency,[3],inactive
same,Potency,[4],inactive
same,Potency,[7],inactive
same,Potency,[8],inactive
same,Potency,[5],inactive
same,Potency,[6],inactive
same,Potency,[9],inactive
CC[C@]1(O)C[C@H]2CN(CCc3c([nH]c4ccccc34)[C@@](C(=O)OC)(c3cc4c(cc3OC)N(C=O)[C@H]3[C@@](O)(C(=O)OC)[C@H](OC(C)=O)[C@]5(CC)C=CCN6CC[C@]43[C@@H]65)C2)C1,Potency,[1],inactive
same,Potency,[2],0.168 µM (active)
same,Potency,[4],inactive
same,Potency,[5],0.211 µM (active)
same,Potency,[6],inactive
CC(C)(O)c1ccc(CNC(=O)c2cccnc2Oc2ccc3nonc3c2)cc1,Potency,[1],inactive
same,Potency,[3],inactive
same,Potency,[4],inactive
same,Potency,[7],inactive
same,Potency,[8],inactive
same,Potency,[5],inactive
same,Potency,[6],24.3 µM (active)
same,Potency,[10],inactive
Oc1ccc(Cl)c2cccnc12,Potency,[1],inactive
same,Potency,[2],inactive
same,Potency,[4],inactive
same,Potency,[9],inactive
same,Potency,[10],inactive
CCCCCCCCC(CCCCCC)C(=O)O (stereo not given),Potency,[1],inactive
same,Potency,[11],inactive
same,Potency,[4],inactive
same,Potency,[7],inactive
same,Potency,[8],inactive
same,Potency,[5],inactive
same,Potency,[6],inactive
same,Potency,[9],inactive
same,Potency,[12],inactive
same,Potency,[10],inactive
Cc1ccccc1S,Potency,[1],inactive
same,Potency,[11],inactive
same,Potency,[7],inactive
same,Potency,[8],inactive
same,Potency,[5],inactive
same,Potency,[6],inactive
same,Potency,[9],inactive
C=C(C)C(=O)OCCOCCOC(=O)C(=C)C,Potency,[1],inactive
same,Potency,[11],inactive
same,Potency,[4],inactive
same,Potency,[8],inactive
same,Potency,[5],inactive
same,Potency,[6],inactive
same,Potency,[9],inactive
same,Potency,[10],inactive
Brc1cc2ccccc2c2ccccc12,Potency,[2],inactive
same,Potency,[3],inactive
same,Potency,[11],inactive
same,Potency,[4],inactive
same,Potency,[6],17.4 µM (active)
O=[N+]([O-])c1ccc(O/N=C/c2cc(Br)c(O)c(Br)c2)c([N+](=O)[O-])c1,Potency,[1],inactive
same,Potency,[11],30.5 µM (active)
same,Potency,[8],34.2 µM (active)
same,Potency,[5],inactive
same,Potency,[9],48.3 µM (active)
Brc1cc(Br)c(Oc2cc(Br)c(Br)cc2Br)cc1Br,Potency,[1],inactive
same,Potency,[11],inactive
same,Potency,[4],inactive
same,Potency,[7],inactive
same,Potency,[8],inactive
same,Potency,[5],inactive
same,Potency,[6],inactive
same,Potency,[9],inactive
Oc1cccc(O)c1O,Potency,[2],inactive
same,activation,[3],3.27% (active)
same,Potency,[8],inactive
same,Potency,[5],inactive
same,Potency,[6],inactive
same,Potency,[9],inactive
Nc1nc2ccc([N+](=O)[O-])cc2s1,Potency,[2],inactive
same,Potency,[3],inactive
same,outcome,[13],inactive
same,outcome,[14],inactive
same,Potency,[5],inactive
C[C@@H](CN(C)C)CN1c2ccccc2Sc2ccccc21,Potency,[1],inactive
same,Potency,[11],26.6 µM (active)
same,Potency,[4],inactive
same,Potency,[5],inactive
same,Potency,[9],inactive
same,Potency,[12],inactive
same,Potency,[10],inactive
CC(C)(C)CC(=O)OCC(=O)[C@@]1(O)CC[C@H]2[C@@H]3CCC4=CC(=O)C=C[C@]4(C)[C@H]3[C@@H](O)C[C@@]21C,Potency,[1],inactive
same,Potency,[2],33.5 µM (active)
same,Potency,[11],26.6 µM (active)
same,Potency,[4],inactive
same,Potency,[8],inactive
same,Potency,[5],inactive
same,Potency,[6],inactive
same,Potency,[9],inactive
same,Potency,[12],23.7 µM (active)
same,Potency,[10],inactive
COC(=O)c1nc(Cl)c(Cl)nc1N,Potency,[2],11.9 µM (active)
same,Potency,[4],inactive
same,Potency,[7],inactive
same,Potency,[8],29.8 µM (active)
same,Potency,[5],2.98 µM (active)
same,Potency,[6],inactive
same,Potency,[9],1.68 µM (active)
CC1=C(Br)C(=O)C(Br)=C/C1=C(/c1ccccc1S(=O)(=O)O)c1cc(Br)c(O)c(Br)c1C,Potency,[1],16.5 µM (active)
same,Potency,[2],20.8 µM (active)
same,Potency,[3],inactive
same,Potency,[4],19.2 µM (active)
same,Potency,[7],18.6 µM (active)
same,Potency,[8],33 µM (active)
same,Potency,[5],18.6 µM (active)
same,Potency,[6],inactive
same,Potency,[9],18.6 µM (active)
same,Potency,[12],16.5 µM (active)
same,Potency,[10],inactive
